Out of some 85,000 compounds screened, about 440 (0.52%) showed an effect of 50% or more. Shown is part of a subset that was picked to be rich in strong results.
Test: In vitro enzyme assay to detect hydrolysis of chlorophenol red-beta-D-[…] directly proportional to the number of Toxoplasma stably expressing beta-galactosidase
Format: functional, organism-based, Toxoplasma gondii
Set-up: scale not given: in the data most compounds retested in dose-response had high values

Compound | Percent Effect (50 µM) | Percent Effect (10 µM)
Cc1nc(N2CCN(C(=O)c3ccccc3)CC2)c2c(n1)c(C)nn2C | – | -7.412%
COCCc1noc(C2CNC2)n1 | -4.923% | –
CCOc1ccc2ccccc2c1CNCC1CCNCC1.Cl.Cl | – | 68.87%
O=C(C1CC1)N1CCC(Oc2cccnc2)C1 (configuration not stated) | 1.461% | –
CN(C)S(=O)(=O)N1CCCC1c1ccsc1 (configuration not stated) | 2.745% | –
NC(=O)COc1ccc(CNCCn2cccn2)cc1 | 11.26% | –
O=C(c1ccc(-c2ccc(O)nc2)s1)N1CCSCC1 | – | 61.48%
CCS(=O)(=O)NCCCN(C)C1CCSC1 (configuration not stated) | -2.223% | –
CCn1nc(C)c2nc(C)nc(NCCc3ccccc3)c21 | – | 19.6%
CCCOc1ccc2ccccc2c1CN1CC[C@@]2(O)CCNC[C@H]2C1 | – | 3.549%
Cc1ccc(N)c(C)n1 | 4.322% | –
CC(Cn1ccnc1)NC(=O)NCc1ccc2c(c1)OCCO2 (configuration not stated) | – | -19.42%
OCCN1CCN(c2ccc3nnnn3n2)CC1 | 0.916% | –
COc1cccc(CNCC2CN(C)CCO2)c1 (configuration not stated) | – | -20.59%
COc1ccc(CNCCn2cccn2)cc1OC | -8.387% | –
COCc1[nH][nH]c(=O)c1CCN | -30.62% | –
CC1Cc2ccccc2N1C(=O)c1ccccn1 (configuration not stated) | 2.942% | –
Cc1cc(NC(=O)COc2ccc3c(c2)OCO3)no1 | 15.18% | –
CC(C)OCCN1CCN(C(=O)c2cc[nH]n2)CC1 | -2.714% | –
COc1ccccc1SC(C)C(=O)N1CCNC1=O (configuration not stated) | 15.55% | –
COCCNC(=O)Nc1cc(Cl)ccc1OC | 51.47% | –
OCC1(O)CCN(Cc2cc3ccccc3s2)C1 (configuration not stated) | 15.65% | –
CCn1nc(C)c(C(C)NC(=O)c2cccc(NCC(=O)O)c2)c1C (configuration not stated) | – | -6.268%
Cc1cccc(NC(=O)C2CCCNC2)n1 (configuration not stated) | -13.07% | –
COCCNC(=O)c1nnn(Cc2ccccc2)c1OC | – | 38.59%

Compound | Percent Effect (50 µM) | Percent Effect (10 µM)
Cc1c(C(=O)N2CCCN(S(C)(=O)=O)CC2)cnn1C | – | -3.056%
O=C(N[C@H]1CCCNC1)c1ccc(F)cc1F | -5.906% | –
CCC(C)NC(=O)c1cnn(-c2ccccc2)c1 (configuration not stated) | -7.328% | –
O=C(CN1CCOCC1)N1CCCC(c2nnc[nH]2)C1 (configuration not stated) | -8.944% | –
CN(C)c1cc(CNC(=O)c2nccnc2N)ccn1 | 58.76% | –
OCCNCCNCc1ccc(-c2cccc(Cl)c2)o1 | 71.47% | –
CN(CC(N)=O)Cc1cccc(C#N)c1 | -4.421% | –
CN1CCC(NCC(O)c2cccc(OCc3ccccc3)c2)CC1 (configuration not stated) | – | 74.89%
Clc1cccc(-c2cccc(N3CCC(NC4CCOCC4)CC3)c2)c1 | – | 94.46%
CCc1nccn1CCCNC(=O)Cc1nonc1C | 3.782% | –
N#Cc1ccc(CN)c(F)c1 | 29.17% | –
Cc1nccc(CNc2ncc(C(N)=O)cc2Cl)n1 | -11.46% | –
Cn1nc(-c2nc(C(C)(C)C)no2)ccc1=O | 3.371% | –
CC1CCCN(Cc2nc(N)nc(N(C)C)n2)C1 (configuration not stated) | 28.57% | –
CCOC(=O)CNC(=O)NCCc1ccc(OC)cc1 | -17.09% | –
CN(Cc1noc(C2CC2)n1)C1CCN(Cc2cccc(F)c2F)C1 (configuration not stated) | – | 67.09%
CCc1nnsc1C(=O)N1CCc2sccc2C1 | -20.28% | –
CCC(C)N(CC(=O)OC)Cc1nccn1C (configuration not stated) | 1.211% | –
COCC(=O)Nc1ccnn1-c1ccc(Cl)cc1 | – | 75.67%
Cc1cc(NC(=O)NCCN2CCC(C)CC2)n(C)n1 | -15.44% | –
OC1CCN(Cc2c(-c3ccco3)[nH]c3ncccc23)CC1 | – | -9.681%
CC(C)C(=O)N1CCN(CCc2ccccn2)CC1 | -1.569% | –
CSCC(CCO)NC(=O)c1cc(F)ccc1O (configuration not stated) | 96.99% | –
CNS(=O)(=O)N1CCc2ccccc2C1 | 30.15% | –
COCc1nn(CC(=O)c2cc(F)ccc2F)c(=O)o1 | 53.45% | –

Compound | Percent Effect (50 µM) | Percent Effect (10 µM)
CCN1C[C@H]2CCN(C(C)=O)CC[C@H]2S1(=O)=O | – | -1.674%
Cc1oc(-c2ccoc2)nc1CN1CCCCC1CCc1ccccc1 (configuration not stated) | – | -14.19%
Cc1cncc(C(=O)Nc2sc(C)cc2C(N)=O)c1 | 2.925% | –
COc1c(C)cnc(CNC(=O)NC2CC2)c1C | 8.679% | –
NC(=O)C(Cc1ccccc1)NS(=O)(=O)Cc1ccccc1F (configuration not stated) | – | -5.639%
C[C@H](N)c1ccc(F)cc1OC(F)F | 1.744% | –
CCC(C(=O)Nc1ccc(C)cc1)N(C)C (configuration not stated) | -1.57% | –
CC(OCCCNC(=O)c1cccnc1O)c1ccccc1 (configuration not stated) | – | 39.02%
CN(C)Cc1nnc(-c2ccccc2)o1 | 4.493% | –
COC1CCN(CC(=O)Nc2ccc(C(N)=O)cc2)C1 (configuration not stated) | -13.26% | –
COc1ccccc1C1(CNc2snc(Cl)c2C#N)CCOCC1 | – | -0.2674%
CC(C)n1nc2c(cc1=O)CN(c1ncnc3ccsc13)CC2 | – | 9.432%
O=C(CCCn1cccn1)N[C@H]1C[C@@H]2OCC[C@H]12 | 16.13% | –
CN1CC(NC(=O)CCC(=O)c2cccs2)CCC1=O (configuration not stated) | -1.402% | –
CCCc1nc(NCCCOCC)c2c(n1)c(C)nn2CC | – | 72.53%
CN(Cc1ccc(F)c(F)c1)C(=O)C1CCOCC1 | 0.4539% | –
CCN1C[C@H](NC(=O)c2ccc(Cl)s2)[C@@H](OC)C1 | 2.981% | –
CCn1c(NCc2cccnc2)nc2c(C)nn(C)c2c1=O | – | 57.44%
CSc1ccc(CN(CCO)Cc2nccn2C)cc1 | – | 19.56%
Cc1ccc(-c2cc(C(F)(F)F)nc(N3CCOCC3)n2)s1 | – | -3.229%
COc1ccc(C(=O)NCc2cnn(C)c2C)o1 | -4.523% | –
O=C1COCC(Cc2ccccc2)N1 (configuration not stated) | -23.94% | –
Cc1cncc(C(N)=O)c1 | 97.16% | –
CCc1nc(NCC(=O)N2CCOCC2)c2c(n1)c(C)nn2CC | – | -2.271%
OC1(c2ccccc2Cl)CCNCC1 | 6.16% | –

Compound | Percent Effect (50 µM) | Percent Effect (10 µM)
CCOc1ccc(C(=O)N2CCC(N)CC2)cc1 | 56.89% | –
COCCCNc1cc(C)nn2cnnc12 | – | 36.97%
CCn1cc(S(=O)(=O)N2CCNCC2)c(C)n1 | -15.85% | –
CCS(=O)(=O)N1CCC2(CC1)CN(c1cccnc1)C(=O)CO2.O=C(O)C(F)(F)F | – | -35.87%
COC(=O)Cc1cccc(NC(=O)CC2CC2)n1 | 2.915% | –
CCn1cc(-c2cc(C(F)(F)F)nc(NC3CCCC3)n2)c(C)n1 | – | 70.55%
CC(C)NC(=O)Nc1nc2c(s1)CN(C(=O)NCc1cccs1)CC2 | – | 56.34%
CC(C)NC(=O)C(C)n1cncn1 (configuration not stated) | 7.173% | –
CCc1cccc(NC(=O)C2CCCN(C(C)=O)C2)c1 (configuration not stated) | 4.153% | –
CN(C)CC1CN(Cc2nc(-c3cccnc3)no2)CCO1 (configuration not stated) | – | 12.35%
O=C(c1cc(C2CC2)n[nH]1)N1CCC2(CCCO2)CC1 | 64.63% | –
O=C(NCC1CCN(C2CC2)C1)c1ccccc1F (configuration not stated) | 13.84% | –
CNC(=O)Cc1cccs1 | 0.3815% | –
CN1Cc2ccccc2CC1=O | -6.86% | –
CC1(C)CCCN(C(=O)CCS(C)(=O)=O)CC1 | -2.783% | –
Cc1ncc(CNCC(C)O)c2cc(C(=O)c3ccc(Br)cc3)oc12.Cl (configuration not stated) | – | 12.01%
CC(C)Sc1ccccc1NS(=O)(=O)N(C)C | 99.92% | –
CCc1nc(C2CCCN2CC(=O)NCCc2ccsc2)no1 (configuration not stated) | – | 89.95%
Cc1[nH]/c(=N\C(=O)c2csc(NC3CCCC3)n2)sc1C | – | 89.34%
Cc1cc(=O)cc(C(=O)NCCCc2ccncc2)o1 | 15.6% | –
Cc1nc(C2CCNCC2)cc(N(C)Cc2cc3cc(F)ccc3[nH]2)n1 | – | 63.01%
COCC(NC(=O)CNc1ccccc1)C(C)C (configuration not stated) | 18.12% | –
CCCn1ccnc1CNC(=O)c1ccc(F)c(O)c1 | 10.15% | –
CC(C#N)CSc1ccccc1NCC(=O)NC1CCCCC1 (configuration not stated) | – | -5.31%
O=C(N[C@@H]1CCOC[C@H]1O)c1ccncc1 | -0.1422% | –

Compound | Percent Effect (50 µM) | Percent Effect (10 µM)
Cc1c(-c2nc(-c3cccc(CN4CCOCC4)c3)no2)cnn1C | – | 8.571%
Cc1nn(C)c2c(N3CCN(C(=O)c4ccccc4)CC3)ncnc12 | – | -3.825%
Cn1cc(C(=O)NC2CC(C)(C)OC2(C)C)cn1 (configuration not stated) | 6.396% | –
COc1cc(-c2cnnc(NCCCOC(C)C)n2)cc(OC)c1OC | – | 4.137%
CCN(CC)c1nc2nc[nH]c(=O)c2s1 | -4.057% | –
Cc1ccccc1NC(=O)CCN1CCN(C)CC1 | -26.18% | –
N#Cc1cccc(CS(=O)(=O)NC(Cc2ccccc2)C(N)=O)c1 (configuration not stated) | – | -7.673%
CN1N=C(C(=O)NC2CCCc3occc32)CCC1=O (configuration not stated) | 1.103% | –
Cc1nn(C)cc1C(C)NC(=O)CNc1ccccc1 (configuration not stated) | -0.7115% | –
CC(C)(C(=O)N1CCC(N)CC1)c1cccc(F)c1 | 80.98% | –
Cc1ccc(CN(CCCn2ccnc2)Cc2c[nH]nc2C(C)(C)C)s1.O=C(O)CC(O)(CC(=O)O)C(=O)O | – | -5.969%
COC(=O)c1cccc(NS(=O)(=O)c2cnc(NC(C)=O)s2)c1 | – | -3.347%
CSc1ccc(CNc2ccn(CCC(N)=O)n2)cc1 | -4.331% | –
Cn1nc2c(cc1=O)CN(c1ncnc3sccc13)CC2 | – | 80.8%
Cc1cc(CN)nc(N2CCCC2)n1 | -18.34% | –
CCN1CC2(CC1=O)CN(Cc1ccco1)CCN(C(=O)C(C)C)C2.O=C(O)C(F)(F)F (configuration not stated) | – | -13.42%
Cc1c(Cl)c(C(=O)N2CCCCC2)nn1C | 24.41% | –
CC(C)(C)NCc1ccc(OCc2ccc3c(c2)OCCO3)cc1.Cl | – | -4.151%
CC1CCCN(C(=O)c2cc(O)nc3ccccc23)C1 (configuration not stated) | 6.15% | –
Cn1ncc2c(N3CCS(=O)(=O)CC3)nc(-c3cccnc3)nc21 | – | 6.498%
Cc1ncc(CN2CCOC(c3ccc(-c4cnn(C)c4)cn3)C2)s1 (configuration not stated) | – | -14.87%
NCc1ccc(CN2CCCC2=O)cc1 | -14.5% | –

— ChEMBL document CHEMBL3988442, “University of Dundee, Small-Polar-MMV Screening Library” (2021)
